Bioassay records (PubChem BioAssay)
A selection: hits, their analogues and other compounds. The true share with any hit is near 21%.
Giardia FBPA inh: inhibitors of Giardia lamblia fructose-1,6-bisphosphate aldolase | 290,000 tested, 0.71% active | Potency, µM (series often up to 59.6 µM), actives largely listed as inhibitors | purified Giardia FBPA | A8B2U2 | AID 2451; note: nearly all actives have a fitted effect of over 55% in size
Target sequence (A8B2U2 whole entry, looked up): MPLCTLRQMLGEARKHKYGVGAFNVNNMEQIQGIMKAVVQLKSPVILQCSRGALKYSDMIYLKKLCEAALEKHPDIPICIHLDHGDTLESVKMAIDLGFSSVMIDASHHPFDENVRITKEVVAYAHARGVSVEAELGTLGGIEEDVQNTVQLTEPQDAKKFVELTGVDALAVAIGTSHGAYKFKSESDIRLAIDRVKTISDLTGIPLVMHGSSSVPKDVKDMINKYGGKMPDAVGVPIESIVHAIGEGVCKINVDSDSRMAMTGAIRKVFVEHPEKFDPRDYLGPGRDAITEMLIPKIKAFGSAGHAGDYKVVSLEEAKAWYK
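Giardia FBPA (40 nM reagent) was preincubated 10 min at RT with compound (up to 57.5 uM final), then substrate plus GAPDH/TPI/NAD/arsenate coupling system with diaphorase/resazurin was added; resorufin fluorescence (525/598 nm) was read after 20 min.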
NS1 inh: influenza NS1 inhibition; Potency, µM (highest dose often 46.1 µM); 270,000 tested, 0.4% active; calls by dose curve; note: actives are rising curves; nearly all actives have a fitted effect of over 50% in size
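Read-out: OD600 growth recovery of NS1-expressing budding yeast. Cells grown overnight at 30C in -URA glucose medium, washed, resuspended and diluted 1:100 in 2% galactose assay medium, pH 6.0. Same strain lacking NS1 served as positive control.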
Pf growth 48h: P. falciparum growth inhibition at 48 hours (one generation) | P. falciparum luciferase growth in erythrocytes, 48 h | Potency, µM (titrated, usually from 28.7 µM), actives largely listed as inhibitors | 310,000 tested, 5.9% active
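Here the parasites carry a stable luciferase gene and grow inside erythrocytes in Albumax-based RPMI medium with compound for one erythrocytic cycle. Activity is scored as loss of luminescent signal.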
Pf growth 96h: inhibits malaria parasite growth, 96 h. P. falciparum luciferase reporter growth, 96 h. Potency, µM (doses to about 28.7 µM), most hits filed as inhibitors. 320,000 tested, 6.9% active. AID 504834
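Delayed-death screen, second-generation endpoint: infected erythrocytes, 2% hematocrit, 0.05% parasitemia final; 96 hours at 37 C, 5% CO2; luciferase detection reagent; luminescence decrease equals reduced growth.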
Shiga toxin inh: Shiga toxin inhibition; Vero cells, Shiga toxin protein synthesis inhibition reporter; inhibition, % at 38.7 µM; 290,000 tested, 9.2% active; in the data active = inhibition mostly above about 28%, no sharp cut-off; inactive = mostly below about 43%
Cycloheximide cs: counter-screen hit for Shiga toxin inhibitors, cycloheximide; cell reporter, cycloheximide protein synthesis inhibition counterscreen; max response, %; 300,000 tested, 12% active; in the data active = max response mostly above about 13%, no sharp cut-off; inactive = mostly below about 14%; note: read at 38.3 µM for the half of the compounds with a filed dose
Each line names hits and unclear results; the compound was inactive in the other large screens. Unless noted, calls come from the whole dose curve; as a rule, active = well fitted curve in the direction sought with a large enough effect; inconclusive = small, poorly fitted or top-dose-only effect, or another doubt; inactive = no such curve, though single readings can be large; an effect the other way counts as inactive or inconclusive.

O=C(OCC#CCSc1nnc(-c2ccc(Br)cc2)o1)c1ccco1	Shiga toxin inh 47, Cycloheximide cs 19
O=c1[nH]c2ccccc2nc1/C=C/c1ccc(O)cc1	Pf growth 48h inconclusive, Shiga toxin inh 69.7, Cycloheximide cs 41.9
Cc1nc(Nc2ccccc2)sc1C(=O)c1ccc(F)cc1	Pf growth 48h inconclusive, Pf growth 96h inconclusive, Shiga toxin inh 142.9, Cycloheximide cs 67.2
NC[C@H]1O[C@H](n2cnc3c(N)ncnc32)C[C@@H]1O	none (no result: Giardia FBPA inh, Pf growth 48h, Pf growth 96h, Shiga toxin inh, Cycloheximide cs)
O=C(CSc1nccn1Cc1ccco1)Nc1ccc(F)cc1	none (no result: Giardia FBPA inh)
CCCCn1nc2cc(C(=O)NCC3CC3)ccc2c1OCC	Pf growth 48h inconclusive, Pf growth 96h inconclusive
CCOC(=O)CSc1nc2sc3c(c2c(=O)n1-c1ccccc1)CCN(C(C)C)C3	Pf growth 96h 0.83µM
O=c1cc(O)c2sc3nc4c(c(C(F)(F)F)c3c2[nH]1)CCCCC4	Pf growth 48h 2.08µM
O=C(Nc1nc2c(s1)CCCC2)c1cc2n(n1)C(C(F)(F)F)CC(C1CC1)N2 (stereo unspecified)	Pf growth 96h inconclusive, Cycloheximide cs 19.0
CC(C)Cn1cnc2c1c(=O)n(CC(=O)Nc1ccc3c(c1)OCO3)c(=O)n2Cc1ccccc1	Pf growth 48h 9.3µM, Pf growth 96h 10µM
CCOc1ccc(NC(=O)Nc2ccc3nsnc3c2)cc1	Cycloheximide cs 33
CCOC(=O)CNC(=O)O[C@H]1C(=O)c2cc(OC)ccc2O[C@@H]1c1ccc(OC)c(Br)c1	none (no result: NS1 inh, Pf growth 48h, Pf growth 96h, Shiga toxin inh, Cycloheximide cs)
CC(=O)OC[C@@H]1O[C@@H](O/N=C2/C[C@@H](O)[C@@H](O)[C@@H]3[C@@H]4C(=O)N(Cc5ccccc5)C(=O)[C@H]4CC[C@@H]23)[C@H](OC(C)=O)[C@H](OC(C)=O)[C@@H]1OC(C)=O	none (no result: NS1 inh, Pf growth 48h, Pf growth 96h, Shiga toxin inh, Cycloheximide cs)
CC(C)COc1ccc(C(=O)Nc2cc(S(=O)(=O)N3CCOCC3)ccc2N2CCCC2)cc1	Pf growth 48h 8.28µM, Pf growth 96h inconclusive (no result: Giardia FBPA inh, NS1 inh, Shiga toxin inh, Cycloheximide cs)
CCOC(=O)c1c(C)nc2sc3c(c2c1-c1ccc(OC)cc1)NC(c1ccc(OC)cc1)NC3=O (stereo unspecified)	Pf growth 48h inconclusive, Pf growth 96h 2.6µM (no result: Giardia FBPA inh)
CCOc1ccc(N(CC)C(=O)c2nn(-c3ccc(OC)cc3)c(=O)c3c2c2ccccc2n3C)cc1	Pf growth 48h 1.5µM, Pf growth 96h inconclusive (no result: NS1 inh)
COc1ccc(CCNS(=O)(=O)CCNC(=O)c2ccc3c(c2)OCO3)cc1	none (no result: Giardia FBPA inh, NS1 inh, Shiga toxin inh, Cycloheximide cs)
CC(=O)N1CCN(C(=O)COC(=O)CNC(=O)c2ccccc2C)CC1	none (no result: Giardia FBPA inh, NS1 inh, Shiga toxin inh, Cycloheximide cs)
C#CCOCCOCCOCCNc1nc(N2CCN(C(=O)CCCCCCCCCCNC(=O)Cn3cc(CCCCCN)nn3)CC2)nc(N2CCN(C(=O)CCCCCCCCCCNC(=O)[C@@H]([C@H](C)O)n3cc(C)nn3)CC2)n1	Pf growth 48h 0.33µM, Pf growth 96h 0.52µM (no result: Giardia FBPA inh, NS1 inh, Shiga toxin inh, Cycloheximide cs)
COc1ccc(C(=O)COC(=O)Cc2n[nH]c(=O)c3ccccc23)c(OC)c1	none (no result: Giardia FBPA inh, NS1 inh, Shiga toxin inh, Cycloheximide cs)
Cc1ccc(S(=O)(=O)N2CCN(C(=O)CCc3nc4ccccc4c(=O)[nH]3)CC2)c(C)c1	Pf growth 48h inconclusive, Pf growth 96h 11.7µM (no result: Giardia FBPA inh, NS1 inh, Shiga toxin inh, Cycloheximide cs)
O=[N+]([O-])c1ccc(N/N=C2\CC3CC=CC23)cc1 (stereo unspecified)	Shiga toxin inh 82, Cycloheximide cs 42
COc1cc(/C=C/[N+](=O)[O-])ccc1OC(=O)/C=C/c1ccc(F)cc1	none (no result: Shiga toxin inh)
CN(c1ncc(C(F)(F)F)cc1Cl)N1C(=O)c2cccc([N+](=O)[O-])c2C1=O	none
O=C(c1ccc2c(=O)n3c(nc2c1)CCC3)N1CCCSC1=Nc1ccccc1	Pf growth 48h inconclusive (no result: Giardia FBPA inh, NS1 inh, Shiga toxin inh, Cycloheximide cs)
CCOC(=O)N1CCN(C(=O)CNC(=O)c2ccc(Br)o2)CC1	none
CC(C)n1nnnc1SCC(=O)NCc1ccc2c(c1)OCO2	Pf growth 96h inconclusive (no result: Giardia FBPA inh)
CCOC(=O)C1CCN(Cc2cn(C)nc2-c2ccc(Oc3ccccc3)cc2)CC1	Pf growth 48h inconclusive
CCn1c2ccccc2c2nnc(SCCCn3c(=O)[nH]c4ccccc43)nc21	Pf growth 48h 7.38µM, Pf growth 96h 2.33µM
CC(=O)Nc1ccc(S(=O)(=O)N2CCCC(C(=O)N3CCN(c4ccccc4)CC3)C2)cc1 (stereo unspecified)	Pf growth 48h inconclusive
COc1ccc(-c2cc(=O)c3ccccc3[nH]2)cc1	Pf growth 48h inconclusive, Pf growth 96h inconclusive
CCOc1ccc(OCCC(=O)N(CCC(C)C)c2c(N)n(Cc3ccccc3)c(=O)[nH]c2=O)cc1	Pf growth 48h 10µM (no result: Giardia FBPA inh, NS1 inh, Shiga toxin inh, Cycloheximide cs)
CCn1c2ccccc2c2nnc(NCCCO)nc21	none (no result: Giardia FBPA inh, Pf growth 48h, Pf growth 96h, Shiga toxin inh, Cycloheximide cs)
Cc1ccc(Cn2cccc2/C=C2/C(=N)N3C=CSC3=NC2=O)cc1	Pf growth 96h 6.6µM
ClCC1=Nc2cccc3cccc(c23)N1	Giardia FBPA inh inconclusive, Pf growth 48h 4.1µM, Pf growth 96h 4.7µM
CC1=CC2C(C(C)C)CCC(C)(O)C2CC1 (stereo unspecified)	none (no result: NS1 inh, Pf growth 48h, Pf growth 96h, Shiga toxin inh, Cycloheximide cs)
O=C(/C=C/c1ccc(Cl)c(Cl)c1)N1CCc2ccccc21	Shiga toxin inh active, Cycloheximide cs 24.1
CC(C)C(=O)Nc1cc2c(cc1C(=O)c1ccccc1)OCCO2	Pf growth 48h inconclusive, Pf growth 96h 1.3µM
CC#CC[N+](C)(C)CCCCCCCCCC	Pf growth 48h 0.74µM, Pf growth 96h inconclusive
CCN(CC)CCNC(=O)/C(=C\c1cccn1C)NC(=O)c1cccs1	Pf growth 96h 1.85µM
O=C(CCCn1ncn2c(cc3occc32)c1=O)NCc1cccc(Cl)c1	Pf growth 48h inconclusive, Pf growth 96h inconclusive (no result: Giardia FBPA inh)
COc1cccc(Nc2ncc3nc(-c4ccc(F)cc4)c(=O)n(CCC#N)c3n2)c1	none (no result: NS1 inh, Pf growth 48h, Pf growth 96h, Shiga toxin inh, Cycloheximide cs)
COCCN(C(=O)Cn1c(C(F)(F)F)nc2ccccc21)c1c(N)n(Cc2ccccc2)c(=O)[nH]c1=O	Pf growth 48h inconclusive, Pf growth 96h 15µM (no result: Giardia FBPA inh)
CC(=O)Nc1ccc(NC(=O)/C=C/c2ccc3c(c2)OCO3)cc1	Cycloheximide cs 31.8
Cc1ccccc1N(CC(=O)NCC1CCCO1)C(=O)CNS(=O)(=O)c1ccc(F)cc1 (stereo unspecified)	none
Cc1c(C)n2c(SCC(=O)Nc3cccc4ccccc34)nnc2[nH]c1=O	Pf growth 48h 12µM, Pf growth 96h inconclusive (no result: Giardia FBPA inh, NS1 inh, Shiga toxin inh, Cycloheximide cs)
Cn1c(-c2ccc(F)cc2)cnc1NCc1ccc(F)cc1F	Shiga toxin inh 23
COc1ccccc1N(CC(O)Cn1nc(C)cc1C)S(=O)(=O)c1ccccc1 (stereo unspecified)	Pf growth 96h inconclusive (no result: NS1 inh)
O=C(COc1ccc(Cl)cc1)NCc1nnc(SCC(=O)N2CCCC2)o1	none (no result: NS1 inh)
CCn1ncc(C2=NOC(C(=O)Nc3cc(OC)c(Cl)cc3OC)C2)c1C (stereo unspecified)	Pf growth 96h inconclusive
Cc1ncc2c(c1O)COP(=O)(O)OC2	none (no result: NS1 inh, Pf growth 48h, Pf growth 96h, Shiga toxin inh, Cycloheximide cs)
